Cdc25B block = human M-phase inducer phosphatase 2 inhibition. inhibition, %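 (compounds tested at 10 µM final in the well)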. actives 0.1% (n = 65,000). recombinant Cdc25B, OMFP fluorescence Ex485/Em525. P30305; in the data active = inhibition above about 50%
HePTP inhibitor = human HePTP phosphatase inhibition. inhibition, % at 20 µM. P35236. recombinant HePTP phosphatase activity, OD absorbance. actives 0.64% (n = 110,000); in the data active = inhibition above about 50%;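 note: plate controls were vehicle for no effect and reference inhibitor for full effect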
Target sequence (P35236 whole entry, looked up): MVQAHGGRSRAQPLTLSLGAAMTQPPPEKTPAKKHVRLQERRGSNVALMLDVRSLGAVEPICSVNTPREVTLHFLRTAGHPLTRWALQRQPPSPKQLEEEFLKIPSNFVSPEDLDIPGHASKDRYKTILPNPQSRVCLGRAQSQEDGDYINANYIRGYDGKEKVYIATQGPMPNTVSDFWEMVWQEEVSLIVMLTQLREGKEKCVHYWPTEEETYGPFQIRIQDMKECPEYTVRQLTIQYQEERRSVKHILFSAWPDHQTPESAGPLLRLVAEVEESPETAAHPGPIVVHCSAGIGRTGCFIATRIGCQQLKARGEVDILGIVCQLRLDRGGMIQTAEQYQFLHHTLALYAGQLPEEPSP
DUSP1 inh = human dual specificity phosphatase 1 inhibition | P28562 | recombinant MKP-1, OMFP hydrolysis fluorescence | inhibition, %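 (compounds tested at a single concentration somewhere between 10 and 100 µM)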 | actives 0.15% (n = 65,000) | AID 374;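 active = inhibition above about 50%, limit read from the data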;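 note: 0% = DMSO max control wells and 100% = wells with enzyme stopped by NaOH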
Target sequence (P28562 whole entry, looked up): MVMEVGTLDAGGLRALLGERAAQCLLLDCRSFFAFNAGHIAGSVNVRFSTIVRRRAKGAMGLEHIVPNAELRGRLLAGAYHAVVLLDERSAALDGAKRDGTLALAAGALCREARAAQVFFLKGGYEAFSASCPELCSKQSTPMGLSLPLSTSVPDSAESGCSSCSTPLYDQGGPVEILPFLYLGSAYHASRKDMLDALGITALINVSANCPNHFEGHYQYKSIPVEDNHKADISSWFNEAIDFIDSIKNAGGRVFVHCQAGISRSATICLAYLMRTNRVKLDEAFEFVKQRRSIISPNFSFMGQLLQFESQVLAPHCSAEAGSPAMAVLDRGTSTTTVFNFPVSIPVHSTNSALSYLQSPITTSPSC
TNAP act mid DEA = human TNAP activation, intermediate phosphate acceptor; 64,000 tested, under 10 active; activation factor at 20 µM; purified TNAP, CDP-star luminescence, 100 mM DEA, 30 min; stronger effect = higher value; scale: 0 levamisole-inhibited, 1 vehicle-only enzyme; P05186;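 active = activation factor of at least 2 at 20 µM, relative to controls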
Hsp90 block = displaces geldanamycin probe from tumor Hsp90 | NCI-N417 lysate Hsp90, Cy3B-geldanamycin FP displacement | inhibition, % at 30 µM | actives 0.35% (n = 64,000) | AID 429;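 active = inhibition above 50%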;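 note: 0% = tracer plus lysate wells and 100% = tracer alone without lysate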
PLAP activator = activates human placental alkaline phosphatase; P05187; purified PLAP enzyme, luminescent substrate read-out; stronger effect = higher value; actives 1.2% (n = 96,000); AID 696; activation fold at 20 µM; in the data active = activation fold above about 2
The depositor's hits bear a star; nt = no result given. The list is not random: actives were taken first. Their share in the collection is about 1.5%.

SMILES	Cdc25B block	HePTP inhibitor	DUSP1 inh	TNAP act mid DEA	Hsp90 block	PLAP activator
O=C(NNc1nc2ccccc2s1)c1ccccc1F	nt	nt	nt	nt	nt	2.3*
Cc1cc(C)cc(NC(=O)c2sc3ccccc3c2Cl)c1	nt	-2.2	nt	nt	nt	nt
CC(C)CN1C(=O)/C(=C/c2cccc3ccccc23)SC1=S	nt	5.4	nt	nt	nt	nt
COc1cccc(NC(=O)Cn2c(-c3cncs3)nc3ccccc32)c1	-6.1	9.0	0.5	1	-3.9	2*
O=Cc1[nH]c2ccccc2c1Nc1ccc([N+](=O)[O-])cc1	nt	7.7	nt	nt	nt	nt
CC1=NN(c2ccc(S(N)(=O)=O)cc2)C(=O)/C1=C\c1ccc2c(c1)OCO2	nt	63.3*	nt	nt	nt	nt
O=C(O)CCCN1C(=O)/C(=C/c2cn(-c3ccccc3)nc2-c2cccc([N+](=O)[O-])c2)SC1=S	nt	104.1*	nt	nt	nt	nt
CCOC(=O)C(CC)Sc1nc2c(c(=O)[nH]c(=O)n2C)n1CCc1ccccc1 (centres undefined)	-3.1	4.7	31.4	1	-3.2	2.8*
Cc1ccc(S(=O)(=O)N2CCC(C(=O)N[C@@H](C)C(=O)Nc3ccc4c(c3)OCO4)CC2)cc1	1.8	4.4	-15.7	0.9	65.0*	1.2
O=C(CN1CCN(S(=O)(=O)c2ccccc2)CC1)NC(=O)NC1CCCCC1	nt	nt	nt	nt	nt	1.7
COc1ccc2c(c1)[nH]c1c(N3CCN(Cc4ccc5c(c4)OCO5)CC3)ncnc12	-8.0	5.6	11.4	1.1	nt	1.9
O=C(/C=C/c1ccc([N+](=O)[O-])cc1)c1ccc(OC(F)F)cc1	nt	9.5	nt	nt	nt	nt
CCCN(c1ccc(OCC)cc1)c1ncnc2nc[nH]c12	-6.0	5.3	-4.3	1.1	6.0	2.1*
O=C(CN1C(=O)/C(=C\c2ccccc2Cl)SC1=S)Nc1cc([N+](=O)[O-])ccc1O	nt	4.7	nt	nt	nt	nt
Cc1ccc(C)c(C(=O)CSc2n[nH]c(C)n2)c1	-5.8	6.4	13.3	1.1	-0.4	1.8
COC(=O)c1[nH]c2ccc(C)cc2c1NS(=O)(=O)c1ccc(F)c(C)c1	-10.9	-0.3	-26.4	0.8	-6.5	1
CCOc1ccc(-c2nn(-c3ccccc3)cc2/C=C2\SC(=S)N(CCOC)C2=O)cc1	nt	7.4	nt	nt	nt	nt
CC(C)(Oc1ccc(Cl)cc1)C(=O)N/N=C/c1cn[nH]c1-c1ccccc1	nt	nt	nt	nt	nt	2.8*
O=C(CSc1nc2c([nH]c3ccccc32)c(=O)n1-c1ccccc1)N1CCOCC1	4.7	5.2	7.4	1	0.1	1.1
COc1ccc(N2CCN(CC(=O)Nc3cc(C)on3)CC2)cc1	-1.6	0.1	22.8	1	3.1	1.3
O=C1OC(c2ccc(Cl)cc2)=C/C1=C\c1ccco1	nt	50.8*	nt	nt	nt	nt
O=C(NC1CC1)c1c[nH]c2ccc(S(=O)(=O)Nc3cccc(C(F)(F)F)c3)cc2c1=O	0.2	8.5	52.5*	0.9	-1.6	1
O=c1ccc2ccc(O)c(O)c2o1	nt	nt	nt	nt	69.4*	nt
Nc1ncnc2nc(SCc3ccccc3)[nH]c12	12.3	6.9	-15.2	0.6	2.2	2*
COc1ccc(-c2[nH]ncc2/C=N\NS(=O)(=O)c2ccc(Cl)cc2)cc1	nt	nt	nt	nt	nt	1.1
SMILES	Cdc25B block	HePTP inhibitor	DUSP1 inh	TNAP act mid DEA	Hsp90 block	PLAP activator
CCc1ccc(S(=O)(=O)NCc2cn3ccccc3n2)s1	17.6	4.8	0.0	0.7	7.0	2*
O=C1NN(c2ccccc2)C(=O)/C1=C/c1ccc(Br)o1	nt	102.4*	nt	nt	nt	nt
Cc1cc(S(=O)(=O)Nc2c(C(=O)O)[nH]c3ccccc23)ccc1F	-5.2	1.0	-17.6	0.7	-5.4	2*
Cc1ccc(Br)cc1S(=O)(=O)N1CCN(C(c2ccccc2)c2ccccc2)CC1	nt	-7.4	nt	nt	nt	nt
O=c1cc(CO)oc(CN2CCN(c3cccc(C(F)(F)F)c3)CC2)c1O	nt	nt	nt	nt	nt	2.2*
Cc1ccc(N(CC(=O)O)S(=O)(=O)c2ccccc2)cc1Cl	nt	9.3	nt	nt	nt	nt
Oc1ccc(-n2c(O)c(/C=C3\C=Nc4ccccc43)sc2=S)cc1	nt	5.6	nt	nt	nt	nt
COc1cc(/C=N/NC(=O)c2ccncc2)ccc1OC(=O)c1cc(OC)c(OC)c(OC)c1	nt	-3.2	nt	nt	nt	nt
CC(=O)NC(=O)c1ccccc1OCC(=O)c1ccc(Br)cc1	nt	54.9*	nt	nt	nt	nt
COc1ccc(-c2nnc(SC(C)C(=O)Nc3ccc4c(c3)OCCO4)o2)cc1 (centres undefined)	-5.8	-1.4	19.6	1	3.8	2.1*
O=C(CN1CCN(S(=O)(=O)c2ccc(Cl)cc2)CC1)NC(=O)NC1CCCCC1	nt	nt	nt	nt	nt	2*
O=C(Nc1cccc([N+](=O)[O-])c1)c1cc(-c2ccco2)nc2ccccc12	nt	103.0*	nt	nt	nt	nt
CCOC(=O)c1ccc(N2NC(=O)/C(=C/c3cccc(OC)c3O)C2=O)cc1	nt	55.4*	nt	nt	nt	nt
CCc1ccc(S(=O)(=O)NCc2cn3cccc(C)c3n2)s1	10.4	3.6	-5.6	0.9	1.6	1.7
Cc1cc(Cl)ccc1OCCCC(=O)N1CCN(c2cccc(C)c2C)CC1	nt	12.4	nt	nt	nt	nt
Cc1cc(-n2cccn2)nc(-c2ccc(Br)cc2)n1	nt	5.7	nt	nt	nt	nt
O=C1NC(=O)N(c2ccccc2)C(=O)/C1=C\c1ccc(Br)o1	nt	68.9*	nt	nt	nt	nt
CCc1ccc(NC(=O)/C=C/c2ccc(OC)cc2)cc1	nt	1.0	nt	nt	nt	nt
O=C(O)c1ccc(-n2c(O)c(/C=C3\C=Nc4ccccc43)sc2=S)cc1	nt	57.4*	nt	nt	nt	nt
COc1ccc(Cl)cc1-c1n[nH]c(=S)n1C1CCCCC1	nt	nt	nt	nt	nt	2.4*
CCc1nnc(NC(=O)CN2CCN(c3nc(-c4ccccc4)cs3)CC2)s1	0.1	1.1	4.8	0.9	-11.0	2.1*
CN(C)CCn1c(NC(=O)c2ccc(Cl)cc2)nc2ccccc21	nt	nt	nt	nt	nt	2.3*
CCc1ccc(S(=O)(=O)NCCc2cn3ccsc3n2)s1	-7.8	-0.6	-1.9	1.1	-2.7	2*
O=C(CN1CCCCC1)Nc1nnc(-c2ccccc2)s1	-5.5	-3.2	9.5	0.9	-4.0	2*
Nc1cc(Cl)c(S(=O)(=O)N2CCOCC2)cc1S(=O)(=O)N1CCOCC1	nt	12.1	nt	nt	nt	nt
SMILES	Cdc25B block	HePTP inhibitor	DUSP1 inh	TNAP act mid DEA	Hsp90 block	PLAP activator
COc1ccc(N2CCN(CC(=O)Nc3nc4c(s3)CC(C)CC4)CC2)cc1 (centres undefined)	-2.0	2.3	-6.8	1.2	-0.2	2.9*
CC(Oc1ccccc1)C(=O)N1CCC(Cc2ccccc2)CC1 (centres undefined)	nt	7.8	nt	nt	nt	nt
CCN(CC)c1ccc(-n2c(O)c(C3=c4ccccc4=NC3=O)sc2=S)cc1	nt	-9.6	nt	nt	nt	nt
Cc1ccc(CSCCNC(=O)CN(c2ccc(C)cc2)S(=O)(=O)c2ccc(F)cc2)cc1	nt	3.3	nt	nt	nt	nt
CCOc1ccc(C)cc1S(=O)(=O)NC1CCCCC1	2.9	4.3	1.2	0.9	1.4	2.2*
CCOC(=O)C1=C(O)/C(=C/c2ccc(Cl)cc2)SC1=Nc1ccc(OC)cc1	nt	8.7	nt	nt	nt	nt
CCN(c1ccc(OC)cc1)c1ncnc2nc[nH]c12	nt	nt	nt	nt	nt	1.7
CC(C)C1=NN2C(=N)/C(=C/c3ccc(-c4ccc([N+](=O)[O-])cc4)o3)C(=O)N=C2S1	nt	78.7*	nt	nt	nt	nt
Cc1onc(-c2ccccc2)c1C(=O)Nc1ccc([N+](=O)[O-])cc1Cl	nt	0.5	nt	nt	nt	nt
CCn1c(CSc2nccn2C)nc2cc(C(=O)O)ccc21	-4.3	10.3	6.1	0.9	88.8*	1.5
Cc1cc(OCC(=O)Nc2ccc(-c3nc4ncccc4o3)cc2)ccc1Cl	nt	63.1*	nt	nt	nt	nt

From PubChem BioAssay
